Compound activity: PubChem, National Center for Advancing Translational Sciences (NCATS)
Sampled rows, rich in hits. Any-hit rate of the full collection: about 8%.
ELG1 repair inh = ELG1-dependent DNA repair inhibition; HEK293T ELG1-luciferase reporter, luminescence, 16 h; DNA damage induced by 5-fluorouridine; Potency, µM (series often up to 46.1 µM), for the others: top-dose activity change, negative = inhibition, hits mostly inhibitors; 330,000 compounds, 2.3% hits; AID 504467; note: potency is the fitted concentration of half-maximal effect; nearly all actives have a fitted effect of over 55% in size
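5-Fluorouridine DNA damage + compound/DMSO, 2,000 cells/well, 16 h, 37 °C/5% CO2. ONE-Glo, 30 min RT, luminescence. Readout = decrease in reporter signal.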
TSHR antagonist = blocks TSH signaling through the human TSH receptor. TSHR-expressing cells, TSH-stimulated cAMP HTRF, 2 h; hits give low values. activity change, negative = inhibition, % at 11.5 µM. 330,000 compounds, 0.2% hits. AID 504810;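 active = activity change below a set negative limit, meaning inhibition stronger than a set level, cut at about -70% in these data; inconclusive = activity change between two set negative limits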
Target sequence (P16473 whole entry, looked up): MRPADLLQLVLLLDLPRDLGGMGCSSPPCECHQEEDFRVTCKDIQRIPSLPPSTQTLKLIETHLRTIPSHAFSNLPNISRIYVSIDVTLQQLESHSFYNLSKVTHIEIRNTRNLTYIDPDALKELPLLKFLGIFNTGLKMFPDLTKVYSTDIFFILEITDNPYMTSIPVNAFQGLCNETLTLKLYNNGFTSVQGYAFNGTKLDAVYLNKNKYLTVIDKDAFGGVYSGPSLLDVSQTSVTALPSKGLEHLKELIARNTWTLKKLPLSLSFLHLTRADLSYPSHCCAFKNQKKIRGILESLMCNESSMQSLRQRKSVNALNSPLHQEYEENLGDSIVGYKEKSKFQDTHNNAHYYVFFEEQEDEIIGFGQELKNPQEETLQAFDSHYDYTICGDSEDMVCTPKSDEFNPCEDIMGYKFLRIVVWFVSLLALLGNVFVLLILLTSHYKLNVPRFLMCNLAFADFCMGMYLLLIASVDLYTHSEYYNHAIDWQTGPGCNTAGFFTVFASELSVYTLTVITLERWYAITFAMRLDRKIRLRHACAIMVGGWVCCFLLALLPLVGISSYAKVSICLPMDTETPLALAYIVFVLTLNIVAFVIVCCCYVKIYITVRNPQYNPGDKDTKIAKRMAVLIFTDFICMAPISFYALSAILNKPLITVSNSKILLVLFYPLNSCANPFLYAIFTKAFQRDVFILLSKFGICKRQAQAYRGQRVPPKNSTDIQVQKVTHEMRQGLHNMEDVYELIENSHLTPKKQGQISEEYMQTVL
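Inhibition of cAMP made by TSHR-expressing cells under TSH stimulation (4nM final, EC80; 2 h, 37 deg C) is quantified with a one-step lysis HTRF kit, anti-cAMP cryptate versus cAMP-d2.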
FBPA coupling cs = counter-screen for Giardia aldolase inhibitors: coupling enzyme system. 290,000 compounds, 0.67% hits. coupling enzyme system counterscreen, AmpLite Red fluorescence. AID 2472. activity change, negative = inhibition, % at 58.2 µM, hits read low; in the data active = activity change below about -30%
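Counterscreen lacking aldolase: glyceraldehyde-3-phosphate coupling-enzyme reagent preincubated 10 min at RT with compound (at 57.5 uM final), then substrate/coupling system with AmpLite Red added; fluorescence read at 525/598 nm after 20 min RT.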
VP16 counter = counter-screen for ROR gamma inhibitors: Gal4-VP16 reporter | Drosophila S2 Gal4-VP16 UAS-luciferase, luminescence, 20 h | Potency, µM (series often up to 53.6 µM), for the others: at the top dose activity, negative = inhibition, usual class: inhibitors | 310,000 compounds, 3.5% hits;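 note: Gal4-VP16 expression switched on by copper sulfate through the metallothionein promoter; potency is the fitted concentration of half-maximal effect; nearly all actives have a fitted effect of over 50% in size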
RORg inh = blocks mouse ROR gamma transcriptional activity; AID 2551; Potency, µM (doses to about 53.6 µM), for the others: top-dose activity change, negative = inhibition, hits mostly inhibitors; 310,000 compounds, 5.4% hits; P51450; Drosophila S2 Gal4-RORgamma UAS-luciferase reporter, 20 h; note: potency is the fitted concentration of half-maximal effect; nearly all actives have a fitted effect of over 60% in size
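In this cell-based reporter format, copper sulfate (700 uM final) drives Gal4–ROR gamma fusion expression from a metallothionein promoter in Drosophila Schneider cells; compounds preincubated 1 hr, reporter read after 20 hr at ambient temperature.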
* hit, by the source's call; ? = inconclusive; nt = no result shown; [ ] = remark or other dose. Unless noted, calls come from the whole dose curve; as a rule, active = well fitted curve in the direction sought with a large enough effect; inconclusive = small, poorly fitted or top-dose-only effect, or another doubt; inactive = no such curve, though single readings can be large; an effect the other way counts as inactive or inconclusive. % is set by controls: 0 for no effect and ±100 for the full control effect.

SMILES | ELG1 repair inh | TSHR antagonist | FBPA coupling cs | VP16 counter | RORg inh
Cc1ccc(Nc2nc3ccccc3o2)cc1F | ? | -13.1 | -11.7 | 14.6% | ?
COc1ccc(N(C)S(=O)(=O)c2cccc(C(=O)OCC(=O)N(C)c3ccccc3)c2)cc1 | 16.4µM* | -37.2 | nt | nt | nt
CC(=O)Nc1ccc(N2C(=O)CC(Sc3nc4ccccc4s3)C2=O)cc1 (stereo not drawn) | 12.5% | 19.1 | 1.2 | -2.2%[10 µM] | 2.24µM*
Cc1cc(C(=O)COC(=O)c2ccccc2O)c(C)n1Cc1cccs1 | ? | -32.5 | -0.1 | 7.08µM* | 3.55µM*
N#Cc1cccc(NC(=O)N2CCCC3(CCN(C(=O)c4cnccn4)CC3)C2)c1 | nt | nt | 1.0 | -10.3% | -2.2%
c1ccc(-c2nnc(SCc3nc4ccccc4[nH]3)n2Cc2ccco2)cc1 | 20.6µM* | 4.0 | 3.1 | ? | 11.2µM*
C/C(=N/NC(=O)CN(c1ccccc1)S(=O)(=O)c1ccccc1)c1ccccc1O | 13µM* | -1.7 | -1.4 | 0.794µM* | 0.708µM*
COc1cccc(Nc2nc(-c3cccs3)nc3ccccc23)c1 | 23.1µM* | 10.7 | -1.0 | 0.0% | 41.9%
CCCCC[C@H](O)/C=C/[C@H]1OC(=O)C[C@H](O)[C@@H]1C/C=C\CCCC(=O)O | nt | nt | 0.2 | -4.2% | -29.2%
Cn1cccc1/C=N/n1c(-c2ccccc2)n[nH]c1=S | 1.0% | -15.3 | -0.2 | ? | 14.1µM*
CCCC(=O)OC(=O)CCC | nt | nt | nt | -6.6% | 12.6%
COC(=O)c1cccc(NC(=O)c2nn(C(C)C)c(=O)c3ccccc23)c1 | 4.6% | -5.0 | 0.6 | -15.6% | -31.6%
CN(CC(=O)Nc1ccc(F)cc1)C(=O)COC(=O)c1cc(S(=O)(=O)N(C)C)ccc1N1CCCC1 | ? | 13.9 | nt | nt | nt
CC(C)(C)OC(=O)CNC(=O)c1[nH]cnc1C(=O)NC(c1ccccc1)c1ccccc1 | -11.7% | -9.0 | 2.4 | ? | 6.31µM*
COc1cc(/C=N/NC(=O)Cc2cccs2)c([N+](=O)[O-])cc1OC | ? | 30.6 | -4.0 | -3.7% | 9.8%
O=C(Nc1nnc(SCc2ccc(F)cc2)s1)c1ccccn1 | ? | -5.3 | -4.0 | 1.41µM* | 0.794µM*
C=C(C)CSc1cc(C)c(C#N)c2nc3ccccc3n12 | ? | -11.6 | -14.2 | 3.98µM* | ?
CCCC(=O)Nc1nc(-c2ccc3c(c2)CCN3S(C)(=O)=O)cs1 | ? | -7.8 | -1.7 | -11.0% | 24.9%
COc1ccccc1CN(CC(=O)NCc1ccc(F)cc1)C(=O)c1csnn1 | -4.4% | 1.1 | 0.9 | 8.4% | 5.6%
O=C(c1cccs1)N(Cc1nc2sc3c(c2c(=O)[nH]1)CCCC3)C1CCCC1 | nt | nt | -11.7 | -0.6% | -28.1%
Cc1[nH]n(-c2ccccc2)c(=O)c1/C=N/NC(=O)c1ccccc1F | 2.31µM* | 4.8 | 0.5 | 1µM* | 0.501µM*
COc1cccc(CCc2ccccc2OCC[C@@H]2C[C@@H](O)CN2C)c1 | nt | nt | -8.1 | 3.0% | 7.08µM*
COc1ccc(S(=O)(=O)Cc2ccc(C(=O)NCc3cccnc3)o2)cc1 | 14.6µM* | 14.8 | 2.2 | -5.3% | -26.8%
Cc1cccc(N(Cc2ccccc2)C(=O)c2ccccc2S(C)(=O)=O)c1 | 0.3% | 5.0 | nt | 3.0% | -7.6%
O=C(NCCSc1ccccc1)c1ccc(CN2CCOCC2)cc1 | ? | 3.4 | 0.8 | -3.6% | 2.4%
SMILES | ELG1 repair inh | TSHR antagonist | FBPA coupling cs | VP16 counter | RORg inh
O=c1c2ccccc2sn1-c1ccccc1 | ? | -17.0 | 5.2 | 2.82µM* | 3.55µM*
Cc1cc(=O)oc2c(CN3CCCC3)c(O)ccc12 | -2.6% | -12.5 | -0.7 | -1.3% | 4.9%
CCN(CC)CCCNc1nc2cc(OC)c(OC)cc2c2nc(-c3ccccc3)nn12 | -1.3% | -1.9 | -4.4 | ? | 10µM*
CC(Nc1nc(-c2ccc3c(c2)NC(=O)CO3)cs1)c1ccccc1 (stereo not drawn) | ? | -2.5 | -4.6 | 22.4% | ?
Cn1c(N)c(Sc2ccc([N+](=O)[O-])cc2)c(=O)n(C)c1=O | 5.8% | 4.1 | 0.0 | -4.8% | 1.5%
COc1ccc(-c2csc(N(CC3CCCO3)C(=O)c3ccc(C)cc3)n2)cc1 (stereo not drawn) | ? | 8.2 | 0.1 | -29.0% | ?
CCOc1ccc(-c2nc(C)c(C(C)=O)n2O)cc1 | ? | 27.8 | -6.0 | 25.1µM* | 17.9%
CN(C)C(=O)CCSC(SCCC(=O)O)c1cccc(/C=C/c2ccc3ccc(Cl)cc3n2)c1 (stereo not drawn) | nt | nt | nt | -3.5% | ?
CCC1=C2CC[C@H]3C(=O)N(CC)C(=O)[C@H]3[C@H]2[C@@]2(C)C(=NCC(=O)OC)OC(=O)N2C1=O | nt | nt | -0.1 | -6.1% | 14.6%
CC[C@]12c3[nH]c4cc(-c5ccco5)ccc4c3CCN1C(=O)[C@@H](CC(=O)NCc1ccco1)C[C@@H]2C(=O)N1CCN(C(=O)C2CC2)CC1 | -8.2% | 11.3 | nt | nt | nt
CN(C)c1ccc(N2C(=O)CC(Sc3ccccc3C(=O)O)C2=O)cc1 (stereo not drawn) | 13.3% | -7.0 | 9.0 | 15.8µM* | ?
COc1cc(NC(=O)Cc2ccccc2)ccc1NC(=O)c1ccccc1 | -21.8% | -21.1 | 2.2 | -8.9% | -2.1%
COc1cc2c(cc1OC)C(=S)NC1(CCCC1)C2 | -10.8% | -14.7 | -1.1 | 14.1µM* | 2µM*
O=C1CN(C(=O)COC(=O)c2ccccc2Br)c2ccccc2N1 | 13.2% | 5.5 | nt | nt | nt
C[C@@H](C(=O)O)c1ccc(N2Cc3ccccc3C2=O)cc1 | nt | nt | -0.2 | 2µM* | 1.12µM*
O=C(NCCCc1ccccc1)Nc1ccccc1 | ? | 5.8 | 0.5 | 3.8% | 30.3%
O=C(N/N=C/c1ccccc1F)C(=O)N1CCCCCC1 | ? | 9.4 | 0.7 | -16.3% | -1.6%
COc1ccc(C(=O)NCc2nc3ccccc3[nH]2)cc1OC | -23.1% | 16.5 | 1.2 | 6.5% | -4.8%
COc1ccc(CCNC(=O)c2cccc(S(=O)(=O)N3CCCCCC3)c2)cc1 | ? | -1.1 | nt | nt | nt
O=C1c2ccccc2C(=O)c2cc(S(=O)(=O)Nc3cccc4cccnc34)ccc21 | nt | nt | -14.5 | -92.8% | 0.891µM*
C/C(Cl)=C\Cn1c(Nc2ccc(C)cc2)nc2c1c(=O)n(C)c(=O)n2C | 5.17µM* | 2.7 | 1.5 | -2.9% | -10.8%
COc1ccc(C(=O)N/N=C/c2ccccc2C(=O)O)cc1OC | -2.1% | 5.0 | 0.3 | -5.8% | -3.9%
FC(F)(F)c1cccc(NC(=S)N(CCCN2CCCC2)Cc2cccn2Cc2ccc(Cl)cc2)c1 | 0.0% | -8.7 | 0.6 | ? | 14.1µM*
O=C1S/C(=C\c2ccc(N3CCOCC3)o2)C(=O)N1Cc1c(F)cccc1Cl | 1.0% | -23.0 | -40.6* | ? | ?
